The panel holds about 83,000 compounds, 20% with a hit somewhere; the sample as a whole holds those more often.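 Cell lines were cultured in 96-well plates, exposed to a single compound concentration, and assessed for percent growth 48 hours later.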 Active and inactive are the calls of the source. Rule for the calls: active = growth percent below 10; inactive = the rest.
Key:
Assay in all cases: NCI-60 one-dose screen, 48 h (100 = growth as untreated, 0 = no growth, -100 = all killed)
BT-549 breast = conditions: 10 µM unless noted
MDA-MB-435 melanoma = conditions: 10 µM unless noted
SW-620 colon = conditions: 10 µM unless noted
MCF7 breast = conditions: 10 µM
HCT-116 colon = conditions: 10 µM unless noted
HCC-2998 colon = conditions: 10 µM unless noted
KM12 colon = conditions: 10 µM unless noted

Measured: growth

COc1cc(/C=C/C(=O)N2c3ccccc3CC2C)c(OC)c2c1OCO2 (centres undefined)
inactive: BT-549 breast 97.7% | MDA-MB-435 melanoma 85.8% | SW-620 colon 93.8% | MCF7 breast 91.6% | HCT-116 colon 97.2% | HCC-2998 colon 100%

CC(C)(C)c1ccc(C2CC(=O)C3=C(C2)Nc2ccccc2N(C(=O)c2ccccc2Cl)C3c2ccc(F)cc2)cc1 (centres undefined)
inactive: BT-549 breast 44.4%
active: MDA-MB-435 melanoma -80.1% | SW-620 colon 2.52% | MCF7 breast -33.3% | HCT-116 colon 7.97% | HCC-2998 colon -21.2% | KM12 colon 9.1%

Cn1c(/C=C(\C#N)c2cccc(C(F)(F)F)c2)nc2c(N3CCOCC3)nc(Cl)nc21
active: BT-549 breast -13.1% | MDA-MB-435 melanoma -91.5% | SW-620 colon -68.8% | MCF7 breast -54.1% | HCT-116 colon -85.5%
inactive: HCC-2998 colon 14% | KM12 colon 19.1%

O=C(NN1C(=O)CSC1c1ccc(Cl)cc1)c1[nH]c2ccc(F)cc2c1-c1ccccc1 (centres undefined)
active: HCC-2998 colon 6.69%
inactive: BT-549 breast 50.9% | MDA-MB-435 melanoma 44.9% | SW-620 colon 77.8% | MCF7 breast 14.6% | HCT-116 colon 31.6% | KM12 colon 44.8%

COc1cc(/C=C/C(=O)c2ccc(Cl)cc2)cc(CN2CCCCC2)c1O
inactive: BT-549 breast 91.2% | MDA-MB-435 melanoma 74% | SW-620 colon 88.6% | MCF7 breast 48.1% | HCT-116 colon 82.1% | HCC-2998 colon 95.5% | KM12 colon 72.6%

CCN1C(=O)N(c2ccccc2)C2Nn3c(s/c(=C4\C(=O)N(C(C)C)c5ccccc54)c3=O)=NC21 (centres undefined)
inactive: BT-549 breast 107% | MDA-MB-435 melanoma 99.7% | SW-620 colon 98.7% | MCF7 breast 98.8% | HCT-116 colon 105% | HCC-2998 colon 112% | KM12 colon 105%

COC(=O)/C(CCC=C(C)C)=C1\[C@@H](OC(C)=O)C[C@@]2(C)[C@H]1C[C@@H](O)[C@H]1[C@@]3(C)CC[C@H](NCCO)[C@@H](C)[C@@H]3CC[C@@]12C
inactive: BT-549 breast 114% | MDA-MB-435 melanoma 98.9% | SW-620 colon 97% | MCF7 breast 98.8% | HCT-116 colon 105% | HCC-2998 colon 106% | KM12 colon 103%

CNCCNc1nc2ccccc2c2c(=O)c3cccc(C)c3sc12
active: MDA-MB-435 melanoma 6.07% | SW-620 colon -62.4% | MCF7 breast -66.1% | HCT-116 colon -91.4% | HCC-2998 colon -43.2% | KM12 colon -29.9%
inactive: BT-549 breast 76.4%

O=CCCCC(O)C=O (centres undefined)
inactive: BT-549 breast 112% | MDA-MB-435 melanoma 105% | SW-620 colon 96.9% | MCF7 breast 98.9% | HCT-116 colon 109% | HCC-2998 colon 105% | KM12 colon 103%

COc1cccc(/C(C#N)=C/c2nc3c(N4CCOCC4)nc(Cl)nc3n2C)c1
active: BT-549 breast -77% | MDA-MB-435 melanoma -80.2% | SW-620 colon -72% | MCF7 breast -44.1% | HCT-116 colon -72.9%
inactive: HCC-2998 colon 20% | KM12 colon 16.2%

CCOC(=O)C1=C(C)N=c2s/c(=C\c3ccccc3O)c(=O)n2C1c1ccc(OC)c2ccccc12 (centres undefined)
inactive: BT-549 breast 60.3% | HCT-116 colon 11.6%
active: MDA-MB-435 melanoma -76.6% | SW-620 colon -78.2% | MCF7 breast -75.4% | HCC-2998 colon -86.7% | KM12 colon 8.88%

COc1ccc(-c2nc(-c3ccccc3)c(-c3ccccc3)[nH]2)cc1OC1CCCCC1
inactive: BT-549 breast 118% | MDA-MB-435 melanoma 84.8% | SW-620 colon 88.8% | MCF7 breast 73.6% | HCT-116 colon 88.4% | HCC-2998 colon 90.8% | KM12 colon 89.3%

COc1ccc(C(=O)Nc2ccc3nc(N4CCCCC4)cc(C)c3c2)cc1OC
inactive: BT-549 breast 90.6% | MDA-MB-435 melanoma 88.2% | SW-620 colon 23.7% | MCF7 breast 80.2% | HCT-116 colon 64.2% | HCC-2998 colon 66.5% | KM12 colon 23.7%

FC(F)(F)c1cccc(CNC2CCN(CCc3ccccc3)CC2)c1
inactive: BT-549 breast 96.4% | MDA-MB-435 melanoma 43.6% | SW-620 colon 63% | MCF7 breast 74.9% | HCT-116 colon 31.3% | HCC-2998 colon 19.5% | KM12 colon 70.2%

O=c1oc2ccc(Br)cc2c(=O)n1-c1ccc(Br)cc1F
active: BT-549 breast -19.4% | MDA-MB-435 melanoma -8.23% | SW-620 colon 5.96% | MCF7 breast 0.224% | HCT-116 colon -40.2% | HCC-2998 colon 1.75% | KM12 colon -20%

CCCCOCc1cc(CN2CCN(C)CC2)c(O)c2ncccc12
inactive: BT-549 breast 62% | MDA-MB-435 melanoma 80.8% | SW-620 colon 45.6% | MCF7 breast 27.2% | HCT-116 colon 19.1% | HCC-2998 colon 57.8% | KM12 colon 40.6%

NCCOc1ncccc1/C=C1\c2ccccc2-c2ccc([N+](=O)[O-])cc21
active: BT-549 breast -17.2% | MDA-MB-435 melanoma -70.5% | SW-620 colon -50.3% | MCF7 breast -42% | HCT-116 colon -74.6% | HCC-2998 colon -82.2% | KM12 colon -51.5%

Cc1c(-c2noc(-c3ccc([N+](=O)[O-])cc3)n2)no[n+]1[O-]
inactive: BT-549 breast 95.7% | MDA-MB-435 melanoma 106% | SW-620 colon 97.5% | MCF7 breast 55.2% | HCT-116 colon 87.5% | HCC-2998 colon 102% | KM12 colon 92.2%

COc1ccc(N(C)c2nc(N)nc3sc4c(c23)CCCC4)cc1
inactive: BT-549 breast 24% | SW-620 colon 28.7% | MCF7 breast 15.2%
active: MDA-MB-435 melanoma -9.59% | HCT-116 colon 1.18% | HCC-2998 colon 7.08% | KM12 colon 7.2%

COc1ccc(/C=C2/SC(=O)N(CC(=O)N3CCN(c4cc5c(cc4F)c(=O)c(C(=O)O)cn5C4CC4)CC3)C2=O)cc1
inactive: BT-549 breast 96.1% | MDA-MB-435 melanoma 102% | SW-620 colon 98.2% | MCF7 breast 96% | HCT-116 colon 100% | HCC-2998 colon 105% | KM12 colon 105%

COc1cc(/C=C2\CN(C)C/C(=C\c3cc(CN4CCCCC4)c(O)c(OC)c3)C2=O)cc(CN2CCCCC2)c1O
inactive: BT-549 breast 61.3% | SW-620 colon 20% | MCF7 breast 11.7% | HCT-116 colon 30.7% | HCC-2998 colon 16.1%
active: MDA-MB-435 melanoma 2.5% | KM12 colon 5.98%

COC(=O)[C@H]1CCCN1C(=O)[C@H]1CCCN1C(=O)[C@H](Cc1c[nH]c2ccccc12)NC(=S)Nc1cc(C(F)(F)F)cc(C(F)(F)F)c1
inactive: BT-549 breast 97.4% | MDA-MB-435 melanoma 45.4% | SW-620 colon 70.4% | MCF7 breast 32.5% | HCT-116 colon 41% | HCC-2998 colon 16.1% | KM12 colon 36.4%

Cn1cc([C@@H]2Nc3ccc4[nH]ncc4c3[C@H]3[C@H]4CCC(C4)[C@H]32)c(C(F)(F)F)n1
inactive: BT-549 breast 54.6% | SW-620 colon 23.5% | MCF7 breast 25% | HCT-116 colon 27.6% | HCC-2998 colon 82.8% | KM12 colon 36.5%
active: MDA-MB-435 melanoma -1.69%

N#C/C(=C\c1c(-c2ccccc2)[nH]c2ccccc12)C(=O)c1ccccc1
inactive: BT-549 breast 61.5% | MDA-MB-435 melanoma 10.8% | SW-620 colon 19.9% | MCF7 breast 19.4% | HCT-116 colon 30.4% | HCC-2998 colon 60.1% | KM12 colon 28.2%

Cc1nc2ccccc2c(/C=C/c2ccc(F)cc2)c1C(N)=O
inactive: BT-549 breast 97.4% | MDA-MB-435 melanoma 107% | SW-620 colon 105% | MCF7 breast 69.7% | HCT-116 colon 98.3% | HCC-2998 colon 128% | KM12 colon 101%

COc1cc2nc(NC3CCC3)nc(NC3CCN(C(C)C)CC3)c2cc1OC
inactive: BT-549 breast 72.5% | SW-620 colon 38.7% | MCF7 breast 29.5% | HCT-116 colon 48.1% | HCC-2998 colon 22.7% | KM12 colon 62.9%
active: MDA-MB-435 melanoma -48%

Cn1c2c(c(=O)[nH]c1=O)NC1=C(C(=O)c3ccccc31)C1(C=C(O)c3ccccc31)N2 (centres undefined)
inactive: BT-549 breast 180% | MDA-MB-435 melanoma 117% | SW-620 colon 123% | MCF7 breast 91% | HCT-116 colon 96.5% | HCC-2998 colon 130% | KM12 colon 104%

CCOc1ccc(-c2nonc2NC(=O)c2cccc(C)c2)cc1OCC
inactive: BT-549 breast 66.8% | MDA-MB-435 melanoma 51.7% | SW-620 colon 61.8% | MCF7 breast 60.3% | HCT-116 colon 47.2% | HCC-2998 colon 81.8% | KM12 colon 62.6%

CCOc1cccc(/C=N/NC(=O)C(=O)Nc2cccc(C(F)(F)F)c2)c1O
inactive: BT-549 breast 45.4% | MDA-MB-435 melanoma 49.6% | SW-620 colon 32% | MCF7 breast 11.8% | HCT-116 colon 32% | KM12 colon 27.8%
active: HCC-2998 colon 5.43%

COc1ccc(-c2nc(N3CCN(C(=O)C4CCCCC4)CC3)c3c4c(sc3n2)CCCC4)cc1
inactive: BT-549 breast 61.4% | HCT-116 colon 17% | HCC-2998 colon 53.2%
active: MDA-MB-435 melanoma -54.1% | SW-620 colon -1.68% | MCF7 breast -10.8% | KM12 colon -46.4%

O=C(Nc1ccc(N2CCNCC2)cc1)c1[nH]ncc1Nc1cc(Oc2ccccc2)ncn1
inactive: BT-549 breast 17.5% | MDA-MB-435 melanoma 35.8%
active: SW-620 colon -65.5% | MCF7 breast -0.204% | HCT-116 colon -33.6% | HCC-2998 colon -18.1% | KM12 colon -78%

CSc1nc2c(c(=O)[nH]1)N=C1c3ccccc3C(=O)C1C(c1ccc(F)cc1)N2 (centres undefined)
inactive: BT-549 breast 97.2% | SW-620 colon 54.5% | MCF7 breast 40.4% | HCT-116 colon 48.4% | HCC-2998 colon 64.9% | KM12 colon 41.7%
active: MDA-MB-435 melanoma -2.38%

O=C(Nc1ccc(-c2nc3ccc(NC(=O)c4ccc(Cl)cc4)cc3[nH]2)cc1)c1ccc(Cl)cc1
active: BT-549 breast -5.61% | MDA-MB-435 melanoma -32.7% | HCT-116 colon 0.708% | HCC-2998 colon -23%
inactive: SW-620 colon 18.4% | MCF7 breast 14.4% | KM12 colon 39.7%

Nc1ncnc(N)c1NC(=O)c1ccc(OCc2ccccc2)cc1
inactive: BT-549 breast 107% | MDA-MB-435 melanoma 109% | SW-620 colon 98.1% | MCF7 breast 103% | HCT-116 colon 111% | HCC-2998 colon 115% | KM12 colon 104%

Nc1nc(-c2cnccn2)nn1-c1nc2ccccc2s1
inactive: BT-549 breast 104% | MDA-MB-435 melanoma 103% | SW-620 colon 105% | MCF7 breast 83.8% | HCT-116 colon 93% | HCC-2998 colon 101% | KM12 colon 101%

From PubChem BioAssay (NCI)
